Results reported in publication PMC7819943, “Rice protein-binding microarrays: a tool to detect cis-acting elements near promoter regions in rice”.
In all, about 68,000 sequences were measured (“fluorescence intensity (a.u.)”: median about 9,100, highest 2% from about 16,000 on). Many of the other results were omitted from the sample, so the highest values are more common in it than they were.

What follows are sequences tested against OsWRKY34 (Oryza sativa, UniProt Q0JBA9 1-250) (assay: protein-binding microarray (RPBM); PBS, 2% BSA, 51.3 ng/ul salmon testes DNA, 50 uM zinc acetate, 200 nM TF, 25 C, 1 h; high values mean tight binding). Conditions: protein: recombinant; tags: N-terminal polyhistidine and DsRed monomer fusion (pET32a); label: CyDye5-dUTP incorporated in the synthesized complementary strand; 3' TTTTT single-stranded linker to array surface; dsDNA, one strand shown.
Sequence of OsWRKY34 (Q0JBA9 entry or part of it): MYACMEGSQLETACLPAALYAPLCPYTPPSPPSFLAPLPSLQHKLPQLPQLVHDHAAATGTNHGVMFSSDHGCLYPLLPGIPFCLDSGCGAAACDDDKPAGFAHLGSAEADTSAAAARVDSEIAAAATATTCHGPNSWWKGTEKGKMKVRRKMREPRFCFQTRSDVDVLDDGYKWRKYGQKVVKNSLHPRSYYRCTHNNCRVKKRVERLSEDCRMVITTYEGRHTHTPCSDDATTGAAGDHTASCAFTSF
In short: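 A custom Agilent array was converted to double-stranded form by primer extension with Cy5-dUTP and blocked with 2% BSA. Protein at 200 nM in PBS with 2% BSA, salmon testes DNA and 50 µM zinc acetate was applied for 1 h at 25 °C, followed by washing. The proteins were polyhistidine–DsRed N-terminal fusions of transcription factors, expressed in E. coli BL21-CodonPlus and Ni–NTA-purified. The binding signal is per-feature fluorescence intensity (arbitrary units) from an Axon 4000B scanner.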

In order of rising binding signal:
1. CATGTTAATTTTCTACTACAGCTTAGGTTGATGCTATGTTCGGAGTCACCTAGTGCAG  8270 fluorescence intensity (a.u.)
2. GCATCCTAACATCCCGCCGAAGGACCTTTTCAACCTCATCCGGAGTCACCTAGTGCAG  8300 fluorescence intensity (a.u.)
3. CGAACGGTTTAACATATTTAAAAAAGTCAACGGCGTCAAACGGAGTCACCTAGTGCAG  8310 fluorescence intensity (a.u.)
4. ACACTGCCACTCTCTCCCTAGGCCTATAAATACCACCAGTCGGAGTCACCTAGTGCAG  8340 fluorescence intensity (a.u.)
5. ACACATAAACTTCTAACTTTTCCGTCACATCGTTCCAATTCGGAGTCACCTAGTGCAG  8380 fluorescence intensity (a.u.)
6. GATCCGCTCGCCCCGCCGCGCCGCCGACCATCGCCATCGCCGGAGTCACCTAGTGCAG  8410 fluorescence intensity (a.u.)
7. TGGATTTATTTATTCTTGTTCTTTTTCTCGAAAATTTCCACGGAGTCACCTAGTGCAG  8640 fluorescence intensity (a.u.)
8. CTGTTTAGATCTCCTAGCAACATTTTACACTCTCTTGCATCGGAGTCACCTAGTGCAG  8740 fluorescence intensity (a.u.)
9. CATTTTTCTAATTACAAAGTCCATTTCTTTTTATGTTTTCCGGAGTCACCTAGTGCAG  8830 fluorescence intensity (a.u.)
10. TTTCGACTAACGTTTGACCATTCGTTTTATTCAAAATTTTCGGAGTCACCTAGTGCAG  8880 fluorescence intensity (a.u.)
11. GGGCATATTTCTCTATTTTTCTATTCCTATGGTTTGAAATCGGAGTCACCTAGTGCAG  9080 fluorescence intensity (a.u.)
12. GATCTCTCTCTCATCAGGACCCCGGCCTTAAGTTGTTTCTCGGAGTCACCTAGTGCAG  9120 fluorescence intensity (a.u.)
13. TTATGCGTGACTTGTCTTTTTAATTTTTTAATAATTTTTTCGGAGTCACCTAGTGCAG  9370 fluorescence intensity (a.u.)
14. TCCTCTTCGCCGGCTGCCGCTCCTCTCCCCGCTCGTCTTTCGGAGTCACCTAGTGCAG  9440 fluorescence intensity (a.u.)
15. ATTGAGATAGAGGGAGTGGTTGGGATGGTGAAGTTGCTATCGGAGTCACCTAGTGCAG  9450 fluorescence intensity (a.u.)
16. CTCTGCACGTTTCTTTCCCCTAACAAATACATGTACACACCGGAGTCACCTAGTGCAG  9590 fluorescence intensity (a.u.)
17. ATCCGCAGACCAAGTCAACACTGCTACGTGAACACCACATCGGAGTCACCTAGTGCAG  9850 fluorescence intensity (a.u.)
18. AATATTTCATCAGTTTCTAAATTTTTGACGCCGTTGACTTCGGAGTCACCTAGTGCAG  10200 fluorescence intensity (a.u.)
19. GCTTGTTTCTTTGCTGAATTATTATTTTGCTCATTCCACTCGGAGTCACCTAGTGCAG  10300 fluorescence intensity (a.u.)
20. TTTTTTTTTTATCCGTCCCTACTCCTCGCACCTTAAAAATCGGAGTCACCTAGTGCAG  10300 fluorescence intensity (a.u.)
21. ATTTCCCGTCCTTGTCCTAAATGAGTACTAATTTTGATTTCGGAGTCACCTAGTGCAG  10400 fluorescence intensity (a.u.)
22. ACGTTATTTATTGTTTTAGGTTCAATCTACGAGTTTCTTTCGGAGTCACCTAGTGCAG  10700 fluorescence intensity (a.u.)
23. TTTTTCCCTGAAGCTCCTGTGTGTCATCTCTCTTTTTCTTCGGAGTCACCTAGTGCAG  11100 fluorescence intensity (a.u.)
24. TCAACTGTACTGTACTCCACTCGCCGCACACACTGACACACGGAGTCACCTAGTGCAG  11200 fluorescence intensity (a.u.)
25. GGTTTTGTGATTTTGACACCCATTCAGGTTCGTTGTTTTTCGGAGTCACCTAGTGCAG  11900 fluorescence intensity (a.u.)
26. GATACTCCCTCCATCCATAAATATTTGATGCCGTTGACTTCGGAGTCACCTAGTGCAG  12300 fluorescence intensity (a.u.)
27. CTGCTATGAATTATCGGTTGCTTCCGGTGTTGGGCATTGACGGAGTCACCTAGTGCAG  12400 fluorescence intensity (a.u.)
28. AGTTGTCCTGCTTTTTTGCTTTCCTAATCTGTTTCCATTTCGGAGTCACCTAGTGCAG  13300 fluorescence intensity (a.u.)
29. AATTTTTTTCCTCTCCTGTTTTGTGCCCTTGATATTATGTCGGAGTCACCTAGTGCAG  13400 fluorescence intensity (a.u.)
30. ACTCCCTCCGTATTTTAATATATGACGCCGTTGACTTATTCGGAGTCACCTAGTGCAG  13800 fluorescence intensity (a.u.)
31. ATATGTCTGACTTGTACTTTTATGTTATTTTTCCTCTAATCGGAGTCACCTAGTGCAG  13900 fluorescence intensity (a.u.)
32. CTACTCCCTCCATTTCGAAATGTTTGACACCGTTGACTTTCGGAGTCACCTAGTGCAG  13900 fluorescence intensity (a.u.)
33. TTAAATGAGTGTTGACTTTTCGTATAACGTTTGACCATTTCGGAGTCACCTAGTGCAG  14600 fluorescence intensity (a.u.)
34. ACTCCATCAATTTTTCATTATGTCTGTGTTTGTCCTGACTCGGAGTCACCTAGTGCAG  14900 fluorescence intensity (a.u.)
35. CATATACTCTATCCGTTTCTAAATATTTGACGCCGTTGACCGGAGTCACCTAGTGCAG  16200 fluorescence intensity (a.u.)
36. ATGTCCCTAATTACTGCGTTTTCCATTTTGCTGTTTTTTACGGAGTCACCTAGTGCAG  16500 fluorescence intensity (a.u.)
37. ATACTTCATCCGTTTCTAAATATTTGATGCCGTTGACTTTCGGAGTCACCTAGTGCAG  17600 fluorescence intensity (a.u.)
38. AATTGACTTTTTTATGCTAATTTTCCCTCTAATTACTTGTCGGAGTCACCTAGTGCAG  18400 fluorescence intensity (a.u.)
39. GGTTTCCTCATATGCCCTTGAAAATTTGCTATTCCTCTGTCGGAGTCACCTAGTGCAG  22700 fluorescence intensity (a.u.)
40. TACTTCCTTTGTCCCTAAATATTTGATGCCGTTGACTTTTCGGAGTCACCTAGTGCAG  23900 fluorescence intensity (a.u.)
41. TGACACCGTTGACTTTTCGACCAATGTTTGACCATTCGTTCGGAGTCACCTAGTGCAG  24400 fluorescence intensity (a.u.)
42. ACACCGTTGACTTTTCGACTAACGTTTGACCATTTGTTTTCGGAGTCACCTAGTGCAG  49300 fluorescence intensity (a.u.)
